Bioassay records as filed in PubChem.
proKLK7 act = activates the human kallikrein-7 zymogen | P49862 | purified proKLK7, EDANS-DABCYL substrate fluorescence; 100% is mature enzyme control, 0% vehicle | activation, % at 7 µM | hit rate 0.9% among 370,000 | AID 652039;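 active = activation above the mean of all tested compounds plus 3 SD, computed per campaign excluding outliers beyond control limits, cut at about 13% in these data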
PLC-gamma1 inh = blocks human PLC-gamma1 enzyme activity. P19174. purified PLC-gamma1, fluorogenic substrate, fluorescence. inhibition, % at 12.2 µM. hit rate 0.84% among 370,000; in the data active = inhibition above about 9.5%
Target sequence (P19174 whole entry, looked up): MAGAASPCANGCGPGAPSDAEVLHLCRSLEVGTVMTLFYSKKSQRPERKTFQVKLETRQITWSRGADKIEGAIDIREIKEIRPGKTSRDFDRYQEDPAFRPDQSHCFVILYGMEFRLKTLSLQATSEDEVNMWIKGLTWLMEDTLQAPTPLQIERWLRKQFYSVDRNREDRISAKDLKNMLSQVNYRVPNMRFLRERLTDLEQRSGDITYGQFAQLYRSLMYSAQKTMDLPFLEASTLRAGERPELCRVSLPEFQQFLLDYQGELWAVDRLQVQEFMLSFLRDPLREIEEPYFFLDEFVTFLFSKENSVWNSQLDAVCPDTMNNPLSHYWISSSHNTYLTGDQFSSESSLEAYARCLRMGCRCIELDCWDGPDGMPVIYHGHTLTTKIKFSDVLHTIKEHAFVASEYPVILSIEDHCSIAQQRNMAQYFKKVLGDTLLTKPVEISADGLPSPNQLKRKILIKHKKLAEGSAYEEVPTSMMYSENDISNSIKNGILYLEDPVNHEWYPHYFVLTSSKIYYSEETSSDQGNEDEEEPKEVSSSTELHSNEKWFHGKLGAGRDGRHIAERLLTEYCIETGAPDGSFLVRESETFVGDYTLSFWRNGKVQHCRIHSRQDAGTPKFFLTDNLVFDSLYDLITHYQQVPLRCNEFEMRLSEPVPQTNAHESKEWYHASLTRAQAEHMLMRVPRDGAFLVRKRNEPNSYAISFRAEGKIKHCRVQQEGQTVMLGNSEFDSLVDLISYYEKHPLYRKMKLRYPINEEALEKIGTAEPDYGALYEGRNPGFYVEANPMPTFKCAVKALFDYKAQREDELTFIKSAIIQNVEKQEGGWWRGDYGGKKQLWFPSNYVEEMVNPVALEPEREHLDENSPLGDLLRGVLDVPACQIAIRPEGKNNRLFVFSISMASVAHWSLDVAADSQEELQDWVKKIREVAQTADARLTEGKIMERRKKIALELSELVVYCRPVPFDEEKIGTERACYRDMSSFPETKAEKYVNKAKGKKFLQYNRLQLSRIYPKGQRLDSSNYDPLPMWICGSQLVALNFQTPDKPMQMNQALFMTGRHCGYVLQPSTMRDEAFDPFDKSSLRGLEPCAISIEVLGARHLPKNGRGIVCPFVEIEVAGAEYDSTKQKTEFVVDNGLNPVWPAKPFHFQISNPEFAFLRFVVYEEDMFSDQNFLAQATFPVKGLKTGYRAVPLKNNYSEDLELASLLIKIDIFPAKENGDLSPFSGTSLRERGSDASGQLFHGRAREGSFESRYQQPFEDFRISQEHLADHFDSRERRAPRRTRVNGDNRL
ADAM10 inh = inhibits human ADAM10. recombinant ADAM10, EDANS/DABCYL FRET peptide cleavage, 3 h. O14672. hit rate 0.62% among 370,000. inhibition, % at 7 µM;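 active = inhibition above a per-campaign cutoff equal to the mean of compounds falling between control-based bounds plus 3 SD, cut at about 20% in these data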;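 also: 0% = DMSO wells while the 100% control is not disclosed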
ADAM17 inh = ADAM17 inhibition, QFRET primary screen; P78536; inhibition, % at 6.95 µM; hit rate 0.83% among 370,000; recombinant ADAM17, EDANS/DABCYL FRET peptide cleavage;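 active = inhibition above the mean of compounds lying between control limits plus 3 SD, set per campaign, cut at about 8.5% in these data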;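 also: 0% = DMSO-only wells as the low control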
PLCb3 inh = inhibitors of human phospholipase C beta3. hit rate 0.18% among 370,000. Q01970. Purified PLC-beta3, fluorogenic substrate, fluorescence. AID 720704. inhibition, % at 12.2 µM; in the data active = inhibition above about 11%;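 also: 0% = median of compound wells on plate and 100% = full blocker control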
ADAM10 ctr = inhibits human ADAM10 in ADAM17 exosite counter-screen; shares compounds with ADAM17 inh; hit rate 47% among 2,900; AID 743256; recombinant ADAM10, EDANS/DABCYL FRET peptide cleavage, 3 h; inhibition, % at 6.95 µM;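 active = mean inhibition over the triplicate runs exceeds the activity threshold set in the earlier primary screen, cut at about 20% in these data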;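 also: 0% = DMSO wells and 100% = marimastat wells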
ADAM17 confirm = human ADAM17 inhibition, confirmation; shares compounds with ADAM17 inh; recombinant ADAM17, EDANS/DABCYL QFRET peptide cleavage; inhibition, % at 6.95 µM; hit rate 65% among 2,900; AID 743257;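 active = mean inhibition across replicates above the hit cutoff set in the primary screen, cut at about 8.5% in these data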;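 also: 0% = DMSO wells and 100% = marimastat wells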
* = called active by the depositor; . = no result shown. Sampled rows, rich in hits. Any-hit rate of the full collection: about 2.9%.

SMILES	proKLK7 act	PLC-gamma1 inh	ADAM10 inh	ADAM17 inh	PLCb3 inh	ADAM10 ctr	ADAM17 confirm
Cn1cc(S(=O)(=O)N2CCCC2)cc1C(=O)Nc1cccc(C(F)(F)F)c1	0	4	-1	4	0	.	.
O=C(Nc1ccn(Cc2ccccc2F)n1)c1ccc(COc2ccccc2Cl)cc1	1	3	19	13*	-2	31*	18*
COc1ccc(-c2n[nH]c(C)c2-c2ccc(Cl)cc2)c(O)c1OC	0	2	10	11*	-1	22*	8
CC1(C)Cc2c(c(=S)nc(-c3ccccc3)n2CCN2CCOCC2)CO1	-1	4	2	8.7*	-5	3	6
O=C(Cn1c(=O)oc2cc(S(=O)(=O)N3CCc4ccccc43)ccc21)NC1CCCC1	0	0	-3	2	2	.	.
CN1CCC(N[C@@H](Cc2c[nH]c3ccccc23)C(=O)NCC(c2ccccc2)c2ccccc2)(C(=O)NC2CCCCC2)CC1	.	8	11	0	3	.	.
O=C(c1ccccc1)c1ccc(C(=O)N2CCN(c3ccc(O)cc3)CC2)cc1	0	8	2	8.7*	-3	-4	1
COC(=O)[C@]12C[C@H](CC(=O)N3CCOCC3)C(=O)N(Cc3ccc(Cl)cc3Cl)C1=C[C@H](C1CCCC1)O[C@@H]2C	0	8	12	7	2	.	.
CCN(CC)S(=O)(=O)c1cc(NC(=O)c2cc([N+](=O)[O-])ccc2N2CCOCC2)ccc1C	0	1	3	2	-5	.	.
CC(=O)c1cccc(-c2ccnc3c2CC(C(=O)Nc2cccc(NS(C)(=O)=O)c2)O3)c1 (stereo not given)	1	4	-15	-1	0	.	.
Cc1cccn2c(=O)c3cc(C(=O)NC4CCCCC4)c(=N)n(Cc4ccc(F)cc4)c3nc12	-2	-57	-333	-85	-97	.	.
CC(C)COc1cccc(C(=O)Nc2ccc(S(=O)(=O)N3CCOCC3)cc2)c1	0	5	14	9.1*	-2	27*	17*
COc1cccc(/C=C/C(=O)c2cccc([N+](=O)[O-])c2)c1	-1	2	5	0	-13	.	.
CCc1nc(SCc2ccc(OCC(C)C)cc2)n[nH]1	0	2	20*	10*	0	15	7
C=CCn1c(SCC(=O)NNC(=O)Nc2ccc(C)cc2)nnc1-c1ccccc1	0	1	15	2	-4	.	.
CCOC(=O)c1c(C)[nH]c(C)c1C(=O)CSc1nc2ccccc2c(=O)n1-c1ccc(F)cc1	-1	-1	19	10*	0	22*	15*
Cc1cccc(NC(=O)C2(c3ccc([N+](=O)[O-])cc3)CCCC2)c1	0	3	-4	9.3*	5	10	7
CCOC(=O)N/N=C/c1cn(CCCOc2ccc(C)cc2)c2ccccc12	0	2	0	6	0	.	.
CCCCC1CCC(C(=O)N(CCOC)c2c(N)n(CC(C)C)c(=O)[nH]c2=O)CC1 (stereo not given)	0	14*	-9	9.3*	2	3	4
O=C(CSc1nc2ccccc2o1)NN=C/C=C/c1ccccc1	0	-1	19	9.5*	-4	14	16*
COc1ccc(C(C)(O)c2nc(-c3ccccc3OC)cs2)cc1 (stereo not given)	1	1	12	4	2	.	.
COC(=O)[C@@H]1N=C(c2ccc(OC)cc2)O[C@]12C(=O)N(Cc1cn(-c3ccccc3)nn1)c1cccc(Cl)c12	0	-1	5	1	3	.	.
CC1CCC2(CCC(=O)N2C[C@@H](O)c2ccccc2)CC1 (stereo not given in full)	.	0	-3	-4	1	.	.
CCOC(=O)N1CCC(NC(=O)CS(=O)(=O)Cc2nc(-c3cccc(Cl)c3)oc2C)CC1	0	7	-3	9.6*	-7	2	3
CCOC(=O)c1c(C)[nH]c(C)c1C(=O)CSc1nc2ccccc2c(=O)n1-c1ccccc1C	1	6	14	5	3	.	.
SMILES	proKLK7 act	PLC-gamma1 inh	ADAM10 inh	ADAM17 inh	PLCb3 inh	ADAM10 ctr	ADAM17 confirm
COc1ccc(C2c3ccc4ccccc4c3Oc3ncn(CCN4CCOCC4)c(=N)c32)cc1OC (stereo not given)	1	5	11	8.6*	1	12	9.2*
CC(C)[C@H](N)C(=O)N[C@H](C(=O)N1CCC2CCN(S(=O)(=O)c3ccccc3)CC21)C(C)C (stereo not given in full)	0	0	-2	-3	-1	.	.
CC[C@@H]1C(c2ccc(F)cc2)=NN(c2ccc(Br)cc2)[C@H]1C(=O)N1CCOC1=O	3	-153	-220	-58	-215	.	.
O=C(OC12CCCN(C1)/C(=C/c1cccc(Cl)c1)C2)c1ccno1 (stereo not given)	0	-1	4	0	-3	.	.
O=C(NC1CCCCN(Cc2ccc(Cl)cc2)C1=O)c1ccc2ccccc2c1 (stereo not given)	1	6	14	4	1	.	.
Cc1ccc(C(=O)NCCNc2ccc([N+](=O)[O-])cc2C(F)(F)F)cc1	0	4	14	8.8*	-36	20*	12*
Cc1ccc(NC(=O)CSc2nnc(-c3n[nH]c4ccccc34)n2-c2ccccc2)c(C)c1	1	3	19	9.3*	1	4	10*
CC1(C)C=C(c2ccc(C(=O)O)s2)CC(C)(C)N1	0	3	-6	2	4	.	.
COCCn1nnnc1CN(Cc1ccco1)Cc1cc2cc3c(cc2[nH]c1=O)OCO3	6	-136	-396	-125	-195	.	.
CC(Oc1ccc(Cl)cc1Cl)c1ccnc(N)n1 (stereo not given)	0	4	16	9.2*	3	2	3
COc1ccccc1NS(=O)(=O)c1cc(NC(=O)Nc2ccccc2)ccc1N1CCCCC1	0	3	13	8.8*	5	4	8
CC(=O)Nc1ccc(S(=O)(=O)NCCNS(=O)(=O)c2ccc(NC(C)=O)cc2)cc1	0	-4	0	0	-6	.	.
CC1CCCN(S(=O)(=O)c2cc3c4c(c2)C(C)C(=O)N4CCC3)C1 (stereo not given)	0	-1	-7	-4	-9	.	.
CCN(CC)C(=O)CC[C@H]1CC[C@]2(CCCN(C(=O)C(C)(C)C)C2)O1	0	1	1	0	6	.	.
Cc1ccc(-n2c(COc3ccccc3)nnc2SCC(=O)Nc2ccccc2-c2ccccc2)cc1	1	2	16	8.9*	3	32*	16*
